# Screens (PubChem BioAssay)
# In the library only some 8.9% were active in any assay of this set; here they are far more common.
# KB-V1 MDR tox: qHTS assay for MDR1-selective chemotherapeutics: Primary screen using the drug-selected MDR subline cells KB-V1 | KB-V1 MDR cells viability, CellTiter-Glo, 72 h | Potency, µM (top dose mostly 46.1 µM), usual class: cytotoxic | actives 3.4% (n = 400,000); further: potency means the concentration at half of the fitted maximal effect; on the % scale 0 is the no-effect control and ±100 the full control effect; nearly all actives have a fitted effect of over 60% in size
#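 Drug-selected KB-V1 cells, grown in DMEM lacking phenol red with 10% FBS, receive compound titrations; after three days at 37 degrees C, surviving cell ATP is quantified by CellTiter-Glo luminescence and responses normalized and curve-fitted.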
# D3 ag: qHTS of D3 Dopamine Receptor Agonist: qHTS; actives 0.58% (n = 410,000); D(3) dopamine receptor (Homo sapiens), P35462; max activation, %; D3R DiscoveRx beta-arrestin cells, luminescence, 90 min; in the data active means max activation above about 30%; further: 0% is about no effect
# Target sequence (P35462 whole entry, looked up): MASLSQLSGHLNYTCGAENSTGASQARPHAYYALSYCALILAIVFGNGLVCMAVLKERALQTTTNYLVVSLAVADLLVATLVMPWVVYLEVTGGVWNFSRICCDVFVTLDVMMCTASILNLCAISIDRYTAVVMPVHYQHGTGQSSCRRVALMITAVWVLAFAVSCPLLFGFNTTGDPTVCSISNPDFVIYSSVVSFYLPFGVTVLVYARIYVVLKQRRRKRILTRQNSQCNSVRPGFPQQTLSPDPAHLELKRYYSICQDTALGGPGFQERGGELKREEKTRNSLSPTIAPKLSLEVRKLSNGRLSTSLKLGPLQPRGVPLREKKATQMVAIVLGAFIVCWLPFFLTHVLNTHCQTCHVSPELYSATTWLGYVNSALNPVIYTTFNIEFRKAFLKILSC
#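 Agonist mode: compounds and dopamine controls were applied to plated cells for 90 min at 37 degrees C after an overnight attachment at 1500 cells/well. Luminescent read-out followed 30 - 60 minutes at room temperature with DiscoveRx detection reagent.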
# D3 antag: qHTS of D3 Dopamine Receptor Antagonist: qHTS; D(3) dopamine receptor (Homo sapiens), P35462; D3R cells, DiscoveRx beta-arrestin luminescence, antagonist mode; hits give low values; max response, negative = inhibition, %; actives 2.5% (n = 360,000); AID 652054, 2013; in the data active means max response below about -50%; inconclusive means no clear call, values can overlap the other calls; further: on the % scale 0 is the no-effect control and ±100 the full control effect
#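 Cells expressing the human receptor were seeded at 1500 cells/well, incubated overnight at 37 degrees C in 5% CO2, then exposed to library compounds with dopamine controls for 90 minutes at 37 degrees C before luminescent detection.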
# SW480 rereplic: A quantitative high throughput screen for small molecules that induce DNA re-replication in SW480 colon adenocarcinoma cells; SW480 DNA re-replication, Hoechst DNA content imaging, 48 h; Potency, µM (top dose mostly 46.1 µM), inactives show at the top dose re-replication activation, usual class: activators; actives 1.8% (n = 340,000); AID 624297, 2012; further: potency means the concentration at half of the fitted maximal effect; % of control where 0% means no effect; nearly all actives have a fitted effect of over 55% in size
#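 SW480 cells exposed to compounds for 48 hr at 37 C, 5% CO2, then Hoechst-stained 40 min. Nuclear DNA content imaged by fluorescence scanning (405 nm excitation, 500-530 nm emission); re-replication scored as increased high-intensity nuclei.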
# MCF10A rereplic: A quantitative high throughput screen for small molecules that induce DNA re-replication in MCF 10a normal breast cells; MCF 10A DNA re-replication, Hoechst nuclear intensity, 48 h; Potency, µM (highest dose often 46.1 µM), for inactives: at the top dose activity, positive = re-replication, actives largely listed as activators; actives 2.9% (n = 350,000); AID 624296, 2012; further: potency means the concentration at half of the fitted maximal effect; % of control where 0% means no effect; nearly all actives have a fitted effect of over 50% in size
# KB-3-1 cytotox: qHTS assay for MDR1-selective chemotherapeutics: Primary screen using the parental adenocarcinoma cell KB-3-1. actives 1.4% (n = 400,000). KB-3-1 viability, CellTiter-Glo ATP luminescence, 72 h. AID 1347075, 2019. Potency, µM (highest dose often 46.1 µM), actives largely listed as cytotoxic; further: potency means the concentration at half of the fitted maximal effect; on the % scale 0 is the no-effect control and ±100 the full control effect; nearly all actives have a fitted effect of over 60% in size
#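 Viability of parental KB-3-1 cells, measured by CellTiter-Glo luminescence, followed a 72 h incubation at 37 °C with pinned compounds in phenol-red-free DMEM containing 10% FBS.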
# * hit, by the source's call; i = inactive; ? = inconclusive; . = no result given; [ ] = another dose, or the depositor's remark. Unless noted, the call rests on the fitted dose curve; in most records, active means well fitted curve in the direction sought with a large enough effect; inconclusive means small, poorly fitted or top-dose-only effect, or another doubt; inactive means no such curve, though single readings can be large; an effect the other way counts as inactive or inconclusive.
SMILES,KB-V1 MDR tox,D3 ag,D3 antag,SW480 rereplic,MCF10A rereplic,KB-3-1 cytotox
Cc1ccc(C(=O)N2C(CC(=O)Nc3ccc(Cl)cc3)C(=O)NC3CCCCC32)cc1 (stereo not drawn),?,1.6,1.4,23.1µM*,29.3%,?
Cc1ccc(-c2cc(C(=O)N/N=C/c3ccc([N+](=O)[O-])o3)c3ccccc3n2)o1,?,-2.0,6.9,?,?,i
CCOc1ccc(C2C(C(=O)Nc3ccc(OC)cc3)=C(C)Nc3nc(SCc4ccc(Cl)cc4)nn32)cc1 (stereo not drawn),i,7.7,.,.,.,i
COCC(N)(c1ccccc1)c1nc2ccccc2n1C (stereo not drawn),?,1.2,-88.9*,-17.0%,16.7%,i
O=C(Nc1ccc(N2CCN(Cc3ccccc3F)CC2)cc1)c1ccc([N+](=O)[O-])o1,14.6µM*,-4.8,0.0,?,2.06µM*,?
O=C(Nc1ccccn1)c1ccc([N+](=O)[O-])o1,?,-3.1,-0.7,?,9.2µM*,?
S=C(Nc1ccc(Oc2ccccc2)cc1)NC1CCCC1,?,0.5,-4.8,0.1%,?,i
CCc1cc(Cn2nc(-c3ccccc3)cc2C(=O)NCc2cccc(Br)c2)on1,23.1µM*,0.6,-16.3,12.7%,?,?
CCN(CC)c1ccc(NC(=O)c2ccccc2)cc1S(=O)(=O)Nc1ccccc1OC,14.6µM*,-3.7,0.0,5.6%,11.3%,i
COC1(OC)C(=N/O)/C(=N\O)CCC1O (stereo not drawn),i,1.7,12.8,12.9%,16.4µM*,i
Cc1cccn2c(=O)c3cc(C(=O)NCc4ccccc4)c(=N)n(CCCN4CCOCC4)c3nc12,i,-6.3,1.1,5.17µM*,14.4%,?
Cc1ccc(S(=O)(=O)N2C[C@H]3C(=O)C[C@@H](c4ccccc4)N(S(=O)(=O)c4ccc(C)cc4)[C@H]3C[C@H]2c2ccc(Cl)cc2)cc1,i,-2.7,-8.5,.,.,i
CN(C)/C=C1\C=Cc2ccccc21,i,.,.,.,.,i
Cc1ccc(CNC(=O)C2c3ccccc3C(=O)N3CCc4ccccc4C23)o1 (stereo not drawn),i,-16.8,15.5,?,18.4µM*,i
COC(=O)Nc1ccccc1C(=O)N1CCCCC1,i,-7.6,7.6,-8.9%,0.7%,i
NC(=O)c1nn(Cc2ccccc2)c(=O)c2ccccc12,?,-10.8,-4.9,-6.2%,-0.8%,i
CC(O)[C@@H]1NC(=O)[C@H](Cc2ccccc2)NC(=O)[C@H](C(C)O)NC(=O)[C@H](CCCCN)NC(=O)[C@H](Cc2c[nH]c3ccccc23)NC(=O)[C@H](Cc2ccccc2)NC(=O)[C@H](Cc2ccccc2)NC(=O)[C@H](CC(N)=O)NC(=O)[C@H](CCCCN)NC(=O)[C@@H](NC(=O)CNC(=O)[C@H](C)N)CSSC[C@@H](C(=O)O)NC(=O)[C@H](CO)NC1=O (stereo partly drawn),.,-4.9,.,.,.,.
CCOC(=O)C1=C(Cc2ccc(F)cc2)C(=O)c2ccccc2C1=O,i,-25.5,-99.8*,16.1%,?,i
Cc1ccc2[nH]c(O)c(N=Nc3nc4ccccc4s3)c2c1,13µM*,-19.7,-22.2,0.9%,-9.1%,?
O=C1NC(c2ccc(O)cc2)Nc2ccccc21 (stereo not drawn),?,-5.4,0.0,?,11.6µM*,?
CCOc1ccccc1CNC(=O)Cn1c(=O)c2cccn2c2ccc(F)cc21,.,-20.3,.,.,.,.
Cc1cc(C(=O)C(C)OC(=O)c2ccc(NC(=O)CC#N)cc2)c(C)n1-c1ccccc1 (stereo not drawn),i,4.3,6.1,3.26µM*,?,i
COCCNS(=O)(=O)c1ccc2c(c1)C(=O)c1cc(S(=O)(=O)NCCOC)ccc1-2,i,-1.1,11.7,-14.7%,-1.0%,i
Cc1cc(C)c(NC(=O)Cn2c(=O)n(Cc3ccc(C(=O)NCc4ccco4)cc3)c(=O)c3sccc32)c(C)c1,.,-8.9,.,.,.,.
O=C(Cn1nnc(-c2cccc(C(F)(F)F)c2)n1)NCc1ccc(F)cc1,?,2.4,.,.,.,i
SMILES,KB-V1 MDR tox,D3 ag,D3 antag,SW480 rereplic,MCF10A rereplic,KB-3-1 cytotox
COc1cc(OC)c(NC(=O)c2csc3c2CCC(C)C3)cc1Cl (stereo not drawn),.,-11.0,.,.,.,.
O=C(Nc1ccc(Cl)c(Cl)c1)Nc1nccs1,4.11µM*,-7.0,-14.2,2.31µM*,13µM*,4.61µM*
COC(=O)Nc1ccc(S(=O)(=O)N2CCCCCC2)cc1,18.4µM*,-11.2,3.8,19.4%,?,i
COc1cc(-c2nc3cnccn3c2Nc2ccc(C(C)C)cc2)ccc1O,i,19.7,50.1,0.5%,1.3%,i
Cc1cn2c(=O)cc(COc3ccc(NC(=O)c4ccc(C(C)(C)C)cc4)cc3)nc2s1,i,51.0*,.,.,.,i
CC1CCN(C(=O)CSc2nnc(-c3cccnc3)n2C2CCCCC2)CC1,i,18.1,17.8,-0.8%,-0.5%,i
CCN(CC)S(=O)(=O)c1ccc(C)c(NC(=O)/C=C/c2cccs2)c1,8.2µM*,1.5,5.5,6.5%,11.9%,i
CCc1nc(N2CCN(C(=O)c3ccco3)CC2)c(C#N)c2c1COC(C)(C)C2,?,7.8,12.2,-5.7%,?,i
CCCCC(=O)N(C)c1c(C)nc2ccc(C(=O)N(C)CCN(C)C)cn12,i,-8.9,0.0,.,.,i
Cc1ccc(NC(=O)Cn2nnc(-c3nc(-c4ccncc4)no3)c2N)c(C)c1,.,4.7,.,.,.,.
Cc1nn(CCC(=O)NCc2ccc(Cl)cc2)c(=O)c2nn(-c3ccccc3)c(C)c12,i,56.6*,.,.,.,i
Cc1ccc(S(=O)(=O)c2cn(Cc3ccccc3)c3cc(N4CCCC4)c(F)cc3c2=O)cc1,i,6.2,.,.,.,i
CC(C)c1[nH]nc2c1C1(CCN(Cc3ccccc3)CC1)C(C#N)=C(N)O2,i,1.1,-92.0*,-2.0%,1.4%,i
Cc1cccc(C(=O)Nc2ccc(N3CC=C(c4ccccc4C)CC3)c(C(=O)O)c2)c1,i,-10.3,.,.,.,i
Cc1cc(NC(=O)c2ccccc2F)on1,i,-2.8,-17.1,20.6µM*,2.5%,i
CCCCCCCOc1ccc(CC(=O)NO)cc1,i,.,.,.,.,i
COc1ccc(-c2nc3cc(C)ccn3c2NCc2ccc3c(c2)OCO3)cc1,i,-1.7,-8.6,0.0%,23.7%,i
Cc1c(C(=O)NCC(c2ccco2)N2CCCC2)sc2ccccc12 (stereo not drawn),i,-23.7,-64.3*,19.0%,101.9%,i
COc1ccc(OC)c(/C=C/C(=O)Nc2ccc3c(c2)CCC3)c1,16.4µM*,-57.1,-14.2,-2.6%,13.4%,i
Cc1nnc(SCc2cc(=O)oc3ccc4ccccc4c23)n1Cc1ccccc1,16.4µM*,2.1,10.2,1.7%,15.9%,i
CCc1nc2ccc(C(=O)NCCCN3CCN(c4ccccc4F)CC3)cc2nc1CC,i,18.2,-66.1*,?,?,i
